# Assay outcomes: PubChem, several laboratories
# FAS TE block: blocks the thioesterase domain of human fatty acid synthase | P49327 | recombinant FAS-TE, OMFH fluorogenic substrate, fluorescence endpoint | inhibition, % at 15 µM | actives 0.67% (n = 360,000);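 active = compounds whose normalised, plate-corrected inhibition of enzyme fluorescence in the single-dose primary screen is 50% or more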;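 also: 0% = DMSO with enzyme and 100% = substrate without enzyme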
# beta cell repl: induces beta-cell replication in MIN6 cells; MIN6 cells proliferation, ATPlite luminescence, 48 h; cells starved in 0.2% serum; 100% = growth in 10% serum; proliferation, % at 10 µM; actives 0.29% (n = 330,000); AID 2380;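 active = compounds whose signal lies at least 3.5 SD above the mean of all wells on their plate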;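 also: 0% = DMSO-treated cells in low-serum medium and 100% = 10% serum control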
# aDG glyco act: alpha-DG glycosylation activation. Pro5-aDG cells, alpha-DG glycosylation AlphaScreen (IIH6); 0% Pro5, 100% B10-LARGE cell signal. activation, % at 10 µM. actives 0.22% (n = 360,000). AID 624168;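 active = activation of at least 8% versus controls, or a plate z-score of at least 8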;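 also: Pro5 are CHO cells carrying HIG-tagged alpha-DG that lacks glycosylation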
# m-calpain inh: inhibitors of pig calpain II. purified calpain II, fluorogenic peptide substrate, 30 min. inhibition, % at 16 µM. actives 0.37% (n = 220,000). AID 1236;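 active = inhibition above about 50%, limit read from the data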
# H9c2 TAG inh: reduces triacylglycerol accumulation in H9c2 cells | Nile Red lipid (TAG) fluorescence; cells loaded with 200 µM oleic acid | inhibition, % at 12.5 µM | actives 0.66% (n = 230,000) | AID 651582;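 active = pattern-corrected inhibition of lipid staining of at least 50% with the nuclear-stain viability signal not falling by more than 50%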;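 also: 0% = DMSO wells and 100% = triacsin C control wells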
# Cardio protect: myocardial damage modulation in H9c2 cells | actives 0.63% (n = 360,000) | protection from H2O2 cell death, % at 20 µM | H9c2 cardiomyocytes, H2O2 injury protection, ATPLite, 2 h;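 active = compounds giving at least 50% protection of heart cells from peroxide-induced death in the single-dose screen, raw or plate-pattern-corrected value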;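 also: 0% = DMSO wells with peroxide and 100% = DMSO wells without peroxide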
# Active calls of the source: *; i = inactive; . = no result shown; ! = not active in a repeat. Sampled rows, rich in hits. Any-hit rate of the full collection: about 2.3%.
SMILES,FAS TE block,beta cell repl,aDG glyco act,m-calpain inh,H9c2 TAG inh,Cardio protect
CCOc1cc(C2C(C#N)=C(N)OC(C)=C2C(C)=O)c(Br)c(Br)c1OC(C)C (centres undefined),71.5*,-5.8,-0.3,-16.7,.,-5.1
Fc1ccc([C@@H]2CCNC[C@H]2COc2ccc3c(c2)OCO3)cc1,-8.8,-5.5,0.5,15.8,51.7*!,6.8
Cc1ccc(O)c(NC(=O)CSc2n[nH]c(-c3ccccc3)n2)c1,-7.0,-4.5,0.9,.,-4.4,-8.1
CNc1nc(-c2ccccn2)nnc1-c1ccccc1,-6.9,-1.2,1.3,16.6,-8.3,51.7*
CCC(C)[C@H]1COCCS(=O)(=O)N1Cc1ccccc1F (some centres undefined),-0.5,-1.5,0.2,.,-13.3,-0.9
O=C(CP(=O)(c1ccccc1)c1ccccc1)N/N=C/c1cc(Br)cc(Br)c1O,25.6,0.0,0.3,-79.1,.,70.7*
Cc1c(N=Cc2cc3c(cc2[N+](=O)[O-])OCO3)cccc1[N+](=O)[O-],0.4,0.3,-0.1,.,1.5,72.5*
Cc1cccc(NC(c2ccc(O)cc2)c2ccc3ccc(C)nc3c2O)n1 (centres undefined),-0.9,-6.0,0.3,-62.4,.,91.7*
Cc1ccccc1S(=O)(=O)N1C[C@H]2CON(C)[C@H]2C[C@H]1c1cccc(-c2ccccc2)c1,20.0,.,0.5,.,-11.5,6.9
O=C(NCc1nnnn1-c1ccc(F)cc1)c1ccc(S(=O)(=O)N2CCOCC2)cc1,-5.9,.,0.0,.,12.1,0.4
Cn1c(NCCO)nc2c1c(=O)n(Cc1ccc(F)cc1)c(=O)n2C,-5.5,-4.6,-0.1,.,.,11.9
CC(=O)NCCc1ccc(S(=O)(=O)N2CCN(c3nc(-c4ccccc4)c(C)s3)CC2)cc1,23.9,-0.9,0.2,.,.,-3.7
CCCCNC(=O)c1cn(-c2ccc(OCC)cc2)c(=O)c2cc(OC)c(OC)cc12,2.9,-2.3,-0.2,-43.0,2.2,65.4*
N#C/C(=C\Nc1ccc2c(c1)OCCO2)c1nc2ccccc2[nH]1,15.0,-3.8,-0.2,-8.8,33.3,81.5*
O=C1c2ccccc2C(=O)c2c1oc(C(F)(F)F)c2C(=O)c1ccccc1,24.4,-4.0,8.8*,4.3,32.5,-28.1
Cc1noc(C)c1S(=O)(=O)Nc1ccc2c(c1)C(=O)N([C@@H](C)CO)C[C@H](C)[C@@H](CN(C)Cc1ccc(C(F)(F)F)cc1)OCCCC[C@H](C)O2,13.6,.,0.5,.,17.4,-10.9
CC(C)n1ncc(N2CCOCC2)c(Cl)c1=O,-5.9,2.9,-0.1,.,.,4.1
O=[N+]([O-])c1cc2no[n+]([O-])c2cc1N1CCCCC1,-12.3,.,-0.5,.,15.8,-13.8
Oc1cc(-c2cccnc2)cc2cccnc12,-4.2,-7.5,-0.2,.,56.3*,9.1
COc1ccc2nc3c(cc2c1)c(NC(=O)C1CCCO1)nn3CC(C)C (centres undefined),2.1,-2.4,0.3,i,2.1,97.7*
Cc1ccc(C)c(S(=O)(=O)N2CCC(c3nc4c(nnn4Cc4ccc5c(c4)OCCO5)c(=O)[nH]3)CC2)c1,69.7*,-7.7,-0.3,.,.,-8.3
NC(=O)c1cccc(Nc2nc(C(N)COCc3ccccc3)cs2)n1 (centres undefined),-3.2,.,-0.4,.,13.0,88.0*
CC(C)NC(=O)OC1CC2CC1[C@H]1CCCCN1C2=O (some centres undefined),-9.9,.,0.1,.,.,.
CCCCC(=O)N(C)c1c(CC)nc2c(OCCC)cccn12,-3.5,.,0.2,.,-6.0,3.5
CC(=O)Nc1ccc(NC(=O)CCc2nc3ccccc3c(=O)[nH]2)cc1,-8.1,-1.2,0.1,-4.7,.,11.0
SMILES,FAS TE block,beta cell repl,aDG glyco act,m-calpain inh,H9c2 TAG inh,Cardio protect
COc1cc(C(=O)Nc2ccccc2C(=O)Nc2ccccn2)cc(OC)c1OC,3.4,-1.0,-0.1,.,25.0,60.2*
CC(=O)/C(=C/N(C)C)C(=O)Nc1ccc(Cl)cc1Cl,-3.2,-1.8,0.4,-24.4,3.2,-7.1
COc1ccc(NC(=O)C2(C)Cc3c(-c4ccc(N(C)C)cc4)ccnc3O2)cc1 (centres undefined),16.0,.,-0.5,.,-20.3,1.3
NC(=O)Cc1ccc(C(=O)c2ccccc2)s1,-1.7,0.6,0.1,-19.1,13.2,-3.9
CC(C)c1ccc(CNc2ccc([N+](=O)[O-])cn2)cc1,5.9,-1.4,0.1,93.7*,-33.8,-14.2
COc1ccc2nc(C)cc(SCC(=O)N/N=C/c3ccco3)c2c1,-1.3,0.0,0.2,.,.,-3.1
Cn1c(Oc2ccncc2)nc2cc(-c3ccsc3)sc2c1=O,-7.1,.,-0.1,.,13.3,3.9
O=C(/C(N=Nc1cccc([N+](=O)[O-])c1)=C(/O)c1ccc(Br)cc1)C(F)(F)F,63.7*,-3.3,-0.2,2.1,2.0,-13.7
N=c1n(CC(=O)c2ccc(Br)s2)c2ccccc2n1Cc1ccccc1,40.3,-6.2,0.8,9.7,53.0*,-13.5
Cc1ccc(C(=O)NNC(=S)NC(=O)c2ccccc2)cc1,-4.9,-4.2,0.4,.,14.8,11.9
O=C(CSc1ccc2nnc(-c3ccc(F)cc3)n2n1)N1CCCc2ccccc21,49.8,-1.0,-0.3,-4.8,.,80.3*
CCOc1ccccc1NC(=O)c1oc2ccccc2c1NC(=O)C1CCCO1 (centres undefined),23.6,-2.1,-0.7,-3.2,13.0,51.7*
Cc1cc(N)n(-c2nc(-c3cccnc3)nc3ccccc23)n1,1.5,-0.4,-0.3,18.7,16.3,86.4*
Cc1ccc(-c2n[nH]c(=O)c3ccccc23)cc1N,-5.1,1.2,0.0,-28.5,-17.2,67.6*
CC(=O)/C(N=Nc1ccc(-n2ccc(C(F)(F)F)n2)cc1)=C(\C)O,14.7,-0.8,-0.2,93.0*,11.2,4.8
COc1ccc(/C=N/Nc2nc(NCc3ccco3)nc(Nc3ccc(OC)cc3)n2)cc1,15.3,0.0,-0.3,6.8,.,1.4
Cc1ccc(CNC(=O)COC(=O)c2ccc(S(=O)(=O)N3CCCCCC3)cc2)cc1,-9.9,-1.3,0.9,.,-2.3,-4.5
CCOc1ccc(-n2cc(C(=O)N3CCC(C)CC3)c3cc(OC)c(OC)cc3c2=O)cc1,-1.0,2.2,7.5*,-4.6,-48.1,6.5
O=C(/C=C/Nc1ccc(F)c(Cl)c1)c1ccccc1,15.7,-2.6,0.2,.,.,-9.4
CN(CC(=O)Nc1cccc(F)c1)C(=O)CCc1nc2ccccc2c(=O)[nH]1,-7.0,-3.8,0.1,.,18.9,65.4*
COc1ccc(C2=NN(C(=O)c3cccc([N+](=O)[O-])c3)C(c3cccc([N+](=O)[O-])c3)C2)cc1 (centres undefined),50.1*,2.4,-0.5,0.1,.,-10.3
COc1ccc(/C=C2\SC(=S)NC2=O)cc1OS(=O)(=O)c1ccc(NC(C)=O)cc1,11.9,.,-0.1,-63.6,-8.5,-8.7
